Data on six molecules can be found in PubChem BioAssay (EPA / NIEHS).

Values joined by “and” are separate entries in the source; they are usually repeats but may differ in a detail not shown here. Equal entries are not always repeated. Inconclusive results are not listed. The source holds several records for some structures; these can differ, active in one and inactive in another. Active and inactive are the calls of the source. Rule for the calls, unless noted: active = hit-call score of the fitted dose curve at least 0.9, where 1 is the maximum; inactive = score below 0.9.

Test [1] deals with Paired box protein Pax-6 (Homo sapiens) (UniProt P26367). Put plainly: ATG_Pax6_CIS: Attagene CIS-FACTORIAL HepG2 Assay for human Paired Box 6 (PAX6) (AID 2282956). As to conditions: HepG2 CIS-FACTORIAL PAX6 reporter transcription, RNA readout; actives raise or lower the signal. Summed up:
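Transient MRTU transfection of HepG2 → compound exposure 24 h → TriZol RNA, oligo(dT) RT → PCR, 6-FAM primer extension, HpaI cut → capillary electrophoresis; activity fitted both directions against DMSO.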

The nature of test [2]: ATG_PXRE_CIS: Attagene CIS-FACTORIAL HepG2 Assay for human Pregnane X Receptor Element (PXRE) (AID 2282957). The note with it: HepG2 Attagene CIS-FACTORIAL PXRE reporter, mRNA; actives raise or lower the signal. The method, boiled down: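 Transiently transfected HepG2 cells were dosed and incubated for 24 h. RNA was then isolated, DNase-treated, reverse-transcribed and reporter sequences amplified. Labeled, HpaI-digested fragments were quantified by capillary electrophoresis against DMSO.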

A short description of test [3]: ATG_PPRE_CIS: Attagene CIS-FACTORIAL HepG2 Assay for human Peroxisome Proliferator-activated Response Element (PPRE) (AID 2282958). As to conditions: HepG2 PPRE cis-element reporter, Attagene transcription factor profiling; actives raise or lower the signal. The method, boiled down:
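HepG2 cells are transiently transfected with multiplexed cis-promoter reporter units to report endogenous PPAR activity. After 24 h dosing, reporter mRNA is read by RT-PCR and capillary electrophoresis. Fitting is bidirectional against DMSO.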

Test [4] can be described thus: ATG_RORE_CIS: Attagene CIS-FACTORIAL HepG2 Assay for human RAR-related Orphan Receptor Element (RORE) (AID 2282959). As to conditions: HepG2 Attagene cis-factorial RORE reporter, mRNA; actives raise or lower the signal. Summed up:
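HepG2 cells carrying transiently transfected cis-regulated reporter units; RORE-driven reporter mRNA quantified 24 h post-dosing by RT-PCR, 6-FAM primer extension, HpaI digestion and capillary electrophoresis. Bidirectional fit versus DMSO.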

The nature of test [5]: ATG_Sox_CIS: Attagene CIS-FACTORIAL HepG2 Assay for human SRY-box transcription factor (SOX) (AID 2282960). The note with it: HepG2 Attagene cis-factorial SOX reporter, mRNA; actives raise or lower the signal. Summed up:
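HepG2 cells transiently transfected with multiple cis-regulated reporter units, then dosed for 24 h. Reporter mRNA quantified by RT-PCR, fluorescent labelling, HpaI digestion and capillary electrophoresis; bidirectional fit versus DMSO.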

In test [6] the target is Transcription factor Sp1 (Homo sapiens) (UniProt P08047). Put plainly: ATG_Sp1_CIS: Attagene CIS-FACTORIAL HepG2 Assay for human Specificity Protein 1 (Sp1) (AID 2282961). The note with it: HepG2 Sp1 cis-reporter transcription, actives raise or lower the signal. The method, boiled down:
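HepG2 cells transiently transfected with multiplexed cis-regulated reporter constructs, chemical exposure 24 h. Reporter mRNA quantified by RT-PCR with capillary electrophoresis; bidirectional fit relative to DMSO.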

Test [7] can be described thus: ATG_SREBP_CIS: Attagene CIS-FACTORIAL HepG2 Assay for human Sterol Regulatory Element Binding (SREBP) (AID 2282962). The note with it: HepG2 Attagene cis-factorial SREBP reporter, mRNA; actives raise or lower the signal. Summed up: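 Transfected HepG2 (cis-regulated reporter library, endogenous TFs) → compound 24 h → total RNA → oligo(dT) RT → reporter-specific PCR → FAM primer extension, HpaI cut → CE fluorescence. Fit bidirectional vs DMSO.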

In test [8] the target is Signal transducer and activator of transcription 3 (Homo sapiens) (UniProt P40763). Kind of test: ATG_STAT3_CIS: Attagene CIS-FACTORIAL HepG2 Assay for human Signal Transducer and Activator of Transcription 3 (STAT3) (AID 2282963). As to conditions: HepG2, Attagene cis-factorial STAT3 reporter transcription; actives raise or lower the signal. The method, boiled down: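 Transcript-level reporter assay. HepG2 transient MRTU transfection, 24 h exposure, fluorescence detection after RT-PCR and CE; DMSO baseline.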

Test [9] can be described thus: ATG_TA_CIS: Attagene CIS-FACTORIAL HepG2 Assay for human TA Basal Promoter (AID 2282964). The note with it: HepG2 Attagene CIS-factorial TA basal promoter reporter; actives raise or lower the signal. The method, boiled down:
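Transient MRTU transfection of HepG2 preceded 24 h compound exposure. Reporter mRNA levels were then read by RT-PCR with capillary electrophoresis, and this background-control endpoint was fitted bidirectionally to DMSO.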

Test [10] can be described thus: ATG_TCF_b_cat_CIS: Attagene CIS-FACTORIAL HepG2 Assay for human T-Cell-Factor with beta-catenin (TCF/b-cat) (AID 2282965). As to conditions: HepG2 TCF/beta-catenin cis-reporter transcription, actives raise or lower the signal. The method, boiled down: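 Using capillary electrophoresis as the read-out, labelled reporter cDNA fragments from transiently transfected HepG2 were sized and quantified. Exposure lasted 24 hours; activity in either direction was referenced to DMSO.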

The nature of test [11]: ATG_TAL_CIS: Attagene CIS-FACTORIAL HepG2 Assay for human TAL Basal Promoter (AID 2282966).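 Note: background control endpoint measuring basal TAL promoter reporter mRNA not a specific factor.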 As to conditions: HepG2 Attagene cis-factorial TAL promoter reporter; actives raise or lower the signal. The method, boiled down:
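Readout: reporter mRNA, fluorescence by CE. System: HepG2, transient multi-reporter transfection, endogenous TF activity. Exposure: 24 h. Analysis: bidirectional, DMSO-normalized; background control.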

Test [12] can be described thus: ATG_TGFb_CIS: Attagene CIS-FACTORIAL HepG2 Assay for human Transforming Growth Factor (TGF) (AID 2282967). As to conditions: HepG2 Attagene CIS TGFb reporter, mRNA transcription; actives raise or lower the signal. The method, boiled down: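 After a 24-hour incubation with compound, transfected HepG2 cells were lysed for RNA; reporter cDNA was amplified, fluorescently end-labeled and separated by CE. DMSO served as baseline for bidirectional fits.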

Test [13] can be described thus: ATG_VDRE_CIS: Attagene CIS-FACTORIAL HepG2 Assay for human Vitamin D Receptor Element (VDRE) (AID 2282968). The note with it: HepG2 VDRE cis-reporter transcription, actives raise or lower the signal. Summed up: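 RT-PCR/CE readout of reporter mRNA; HepG2, transient transfection, 24 h dosing; DMSO baseline; bidirectional analysis.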
The target in test [14] is Nuclear receptor subfamily 1 group I member 3 (Homo sapiens) (UniProt Q14994). Put plainly: ATG_CAR_TRANS: Attagene TRANS-FACTORIAL HepG2 Assay for human Constitutive Androstane Receptor (CAR) (AID 2282969; active = hit-call score of the fitted dose curve at least 0.9, where 1 is the maximum;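 note: activators raise reporter mRNA above DMSO so AC50 marks induction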). As to conditions: HepG2 Attagene TRANS-FACTORIAL CAR reporter. Summed up:
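HepG2 cells transiently transfected with multiplexed GAL4-UAS reporter units expressing chimeric NR-Gal4 proteins; compound exposure 24 h. Reporter mRNA measured by RT-PCR, 6-FAM labelling, HpaI digestion and capillary electrophoresis; gain-of-signal fitted against DMSO baseline.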

Test [15] addresses X-box-binding protein 1 (Homo sapiens) (UniProt P17861). Kind of test: ATG_Xbp1_CIS: Attagene CIS-FACTORIAL HepG2 Assay for human X-box Binding Protein 1 (XBP1) (AID 2282972). As to conditions: HepG2 XBP1 cis-element reporter, Attagene multiplex; actives raise or lower the signal. The method, boiled down: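 HepG2, transient MRTU transfection (cis-promoter driven), 24 h compound exposure. Total RNA → oligo(dT) RT → PCR → 6-FAM labeling → HpaI cut → CE. Bidirectional fit vs DMSO.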

Test [16] can be described thus: ATG_M_19_TRANS: Attagene TRANS-FACTORIAL HepG2 Assay for M19 Transcription Factor (Internal Marker) (AID 2282974; active = hit-call score of the fitted dose curve at least 0.9, where 1 is the maximum). The note with it: HepG2 Attagene TRANS-FACTORIAL M19 internal marker reporter. The method, boiled down:
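HepG2 transiently transfected with GAL4-UAS multiplex reporter constructs, exposed 24 h; reporter RNA quantified by RT-PCR, 6-FAM labeling, HpaI digestion and capillary electrophoresis; internal background marker fitted upward versus DMSO.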

Test [17] has as its target Estrogen receptor (Homo sapiens) (UniProt P03372). Put plainly: ATG_ERa_TRANS: Attagene TRANS-FACTORIAL HepG2 Assay for human Estrogen Receptor alpha (ERa) (AID 2282970; active = hit-call score of the fitted dose curve at least 0.9, where 1 is the maximum). The note with it: HepG2 Attagene TRANS ERa GAL4 reporter, mRNA. The method, boiled down:
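Transactivation via ERa-Gal4 chimera in HepG2; 24 hour incubation; reporter mRNA detected by fluorescence RT-PCR and capillary electrophoresis.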

Test [18] has as its target Androgen receptor (Homo sapiens) (UniProt P10275). Kind of test: ATG_AR_TRANS: Attagene TRANS-FACTORIAL HepG2 Assay for human Androgen Receptor (AR) (AID 2282973; active = hit-call score of the fitted dose curve at least 0.9, where 1 is the maximum). As to conditions: HepG2 Attagene TRANS-FACTORIAL AR reporter transcription. The method, boiled down: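 Transfected HepG2, 24 h treatment, chimeric NR-Gal4 driving GAL4-UAS reporters. mRNA induction by RT-PCR/capillary electrophoresis fluorescence; DMSO as negative control and baseline.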

The target of test [19] is Steroid hormone receptor ERR1 (Homo sapiens) (UniProt P11474). Kind of test: ATG_ERRa_TRANS: Attagene TRANS-FACTORIAL HepG2 Assay for human Estrogen-Related Receptor alpha (ERRa) (AID 2282971; active = hit-call score of the fitted dose curve at least 0.9, where 1 is the maximum). As to conditions: HepG2 Attagene TRANS reporter, ERRa transactivation. The method, boiled down: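 HepG2 cells were transiently transfected with multiple GAL4-UAS reporter units, then dosed with compound for 24 h. Total RNA was reverse-transcribed, reporter cDNA PCR-amplified and fluorescently labelled, and fragments resolved by capillary electrophoresis; induction was compared with DMSO.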
Sequence of Steroid hormone receptor ERR1 (Homo sapiens) (P11474 whole entry, looked up, the tested form may be a part): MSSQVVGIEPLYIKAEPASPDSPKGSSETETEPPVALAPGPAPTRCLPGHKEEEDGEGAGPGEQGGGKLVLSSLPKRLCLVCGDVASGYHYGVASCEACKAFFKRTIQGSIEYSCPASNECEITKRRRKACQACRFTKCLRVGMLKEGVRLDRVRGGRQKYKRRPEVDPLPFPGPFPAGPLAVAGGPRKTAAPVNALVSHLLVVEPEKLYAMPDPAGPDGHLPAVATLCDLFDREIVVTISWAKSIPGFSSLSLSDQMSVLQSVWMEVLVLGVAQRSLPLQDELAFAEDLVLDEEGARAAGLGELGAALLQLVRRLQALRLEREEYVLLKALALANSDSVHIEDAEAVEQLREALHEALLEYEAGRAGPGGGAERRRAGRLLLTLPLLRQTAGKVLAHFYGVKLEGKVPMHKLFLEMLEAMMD

Sequence of Signal transducer and activator of transcription 3 (Homo sapiens) (P40763 whole entry, looked up): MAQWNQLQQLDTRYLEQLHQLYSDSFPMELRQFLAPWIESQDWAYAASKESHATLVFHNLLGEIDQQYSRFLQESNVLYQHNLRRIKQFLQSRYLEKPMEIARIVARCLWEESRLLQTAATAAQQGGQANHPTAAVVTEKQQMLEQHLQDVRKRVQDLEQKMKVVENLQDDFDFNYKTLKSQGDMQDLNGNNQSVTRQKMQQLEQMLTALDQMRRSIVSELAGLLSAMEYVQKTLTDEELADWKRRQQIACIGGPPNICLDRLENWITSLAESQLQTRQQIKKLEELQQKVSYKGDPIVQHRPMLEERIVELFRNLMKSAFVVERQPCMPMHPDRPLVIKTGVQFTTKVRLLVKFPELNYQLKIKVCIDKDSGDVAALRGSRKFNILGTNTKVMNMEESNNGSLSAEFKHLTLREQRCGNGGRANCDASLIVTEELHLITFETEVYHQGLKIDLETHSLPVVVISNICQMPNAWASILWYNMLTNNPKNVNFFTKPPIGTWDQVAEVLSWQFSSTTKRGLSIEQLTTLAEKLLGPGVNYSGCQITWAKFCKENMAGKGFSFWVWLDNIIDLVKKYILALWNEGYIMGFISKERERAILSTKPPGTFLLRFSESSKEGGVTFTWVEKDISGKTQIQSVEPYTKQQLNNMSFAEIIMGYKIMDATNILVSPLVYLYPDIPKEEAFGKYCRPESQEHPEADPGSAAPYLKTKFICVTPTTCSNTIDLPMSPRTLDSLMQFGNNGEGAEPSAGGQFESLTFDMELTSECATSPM
Sequence of Paired box protein Pax-6 (Homo sapiens) (P26367 whole entry, looked up): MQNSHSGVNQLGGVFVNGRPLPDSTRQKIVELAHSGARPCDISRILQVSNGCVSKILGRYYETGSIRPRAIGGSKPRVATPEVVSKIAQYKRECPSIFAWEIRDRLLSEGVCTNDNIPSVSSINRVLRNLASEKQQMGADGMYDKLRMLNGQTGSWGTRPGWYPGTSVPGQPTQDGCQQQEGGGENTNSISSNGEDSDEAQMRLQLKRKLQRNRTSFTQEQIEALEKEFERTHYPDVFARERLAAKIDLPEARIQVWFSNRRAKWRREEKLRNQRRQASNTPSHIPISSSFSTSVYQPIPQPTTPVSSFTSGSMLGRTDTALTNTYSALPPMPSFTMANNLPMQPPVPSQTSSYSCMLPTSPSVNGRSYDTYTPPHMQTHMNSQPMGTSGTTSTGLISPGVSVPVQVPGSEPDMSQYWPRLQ
Sequence of X-box-binding protein 1 (Homo sapiens) (P17861 whole entry, looked up): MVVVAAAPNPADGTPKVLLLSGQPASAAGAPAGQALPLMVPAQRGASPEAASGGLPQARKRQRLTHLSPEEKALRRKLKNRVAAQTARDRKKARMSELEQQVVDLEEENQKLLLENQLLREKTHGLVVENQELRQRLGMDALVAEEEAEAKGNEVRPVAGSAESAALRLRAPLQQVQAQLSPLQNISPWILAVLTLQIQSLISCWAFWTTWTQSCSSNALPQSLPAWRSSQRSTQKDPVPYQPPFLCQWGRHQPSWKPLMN
Sequence of Transcription factor Sp1 (Homo sapiens) (P08047 whole entry, looked up): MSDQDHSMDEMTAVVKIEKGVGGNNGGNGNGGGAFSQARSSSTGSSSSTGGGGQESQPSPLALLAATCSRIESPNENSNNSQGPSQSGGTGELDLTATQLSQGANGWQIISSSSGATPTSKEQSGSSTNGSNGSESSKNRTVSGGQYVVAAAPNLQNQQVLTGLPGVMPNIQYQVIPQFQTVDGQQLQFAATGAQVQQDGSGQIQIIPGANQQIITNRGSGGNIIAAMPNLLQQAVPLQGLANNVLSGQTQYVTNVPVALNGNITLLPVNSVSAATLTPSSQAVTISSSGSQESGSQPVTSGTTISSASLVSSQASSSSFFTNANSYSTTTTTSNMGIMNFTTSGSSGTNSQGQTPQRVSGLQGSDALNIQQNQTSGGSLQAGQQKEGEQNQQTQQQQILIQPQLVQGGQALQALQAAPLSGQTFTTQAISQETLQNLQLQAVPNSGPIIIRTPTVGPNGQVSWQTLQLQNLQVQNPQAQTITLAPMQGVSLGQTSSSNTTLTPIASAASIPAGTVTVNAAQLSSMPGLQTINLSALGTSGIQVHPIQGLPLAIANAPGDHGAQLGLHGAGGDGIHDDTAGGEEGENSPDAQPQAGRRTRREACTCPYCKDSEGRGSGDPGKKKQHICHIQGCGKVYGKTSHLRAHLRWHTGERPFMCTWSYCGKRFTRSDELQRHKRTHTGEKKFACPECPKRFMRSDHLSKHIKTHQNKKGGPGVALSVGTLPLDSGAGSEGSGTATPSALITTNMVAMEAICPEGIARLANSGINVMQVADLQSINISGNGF
Sequence of Nuclear receptor subfamily 1 group I member 3 (Homo sapiens) (Q14994 whole entry, looked up, the tested form may be a part): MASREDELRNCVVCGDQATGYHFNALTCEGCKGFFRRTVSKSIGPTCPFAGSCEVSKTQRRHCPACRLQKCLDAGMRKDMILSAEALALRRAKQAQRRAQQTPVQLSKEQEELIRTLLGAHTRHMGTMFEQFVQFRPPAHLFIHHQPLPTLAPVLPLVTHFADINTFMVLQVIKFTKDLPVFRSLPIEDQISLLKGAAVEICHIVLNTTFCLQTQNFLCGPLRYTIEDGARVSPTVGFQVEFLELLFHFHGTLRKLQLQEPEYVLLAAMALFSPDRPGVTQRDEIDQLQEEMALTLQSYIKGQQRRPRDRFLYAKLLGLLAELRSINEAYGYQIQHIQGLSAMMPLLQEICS
Sequence of Estrogen receptor (Homo sapiens) (P03372 whole entry, looked up, the tested form may be a part): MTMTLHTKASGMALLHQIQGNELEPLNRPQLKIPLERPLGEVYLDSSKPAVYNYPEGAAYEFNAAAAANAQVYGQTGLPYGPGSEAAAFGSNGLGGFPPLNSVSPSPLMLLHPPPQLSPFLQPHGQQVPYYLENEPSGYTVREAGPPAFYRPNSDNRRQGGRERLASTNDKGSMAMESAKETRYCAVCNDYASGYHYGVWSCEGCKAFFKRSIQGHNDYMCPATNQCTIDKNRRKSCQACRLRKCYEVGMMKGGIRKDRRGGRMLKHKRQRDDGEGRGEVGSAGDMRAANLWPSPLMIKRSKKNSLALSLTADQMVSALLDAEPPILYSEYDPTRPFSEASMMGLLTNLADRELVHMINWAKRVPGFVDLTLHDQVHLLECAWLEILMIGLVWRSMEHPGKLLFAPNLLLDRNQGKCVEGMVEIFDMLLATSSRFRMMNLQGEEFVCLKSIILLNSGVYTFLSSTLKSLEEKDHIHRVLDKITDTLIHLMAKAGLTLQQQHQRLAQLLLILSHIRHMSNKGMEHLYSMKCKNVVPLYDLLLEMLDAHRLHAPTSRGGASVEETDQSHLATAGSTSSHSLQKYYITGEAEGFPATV
Sequence of Androgen receptor (Homo sapiens) (P10275 whole entry, looked up, the tested form may be a part): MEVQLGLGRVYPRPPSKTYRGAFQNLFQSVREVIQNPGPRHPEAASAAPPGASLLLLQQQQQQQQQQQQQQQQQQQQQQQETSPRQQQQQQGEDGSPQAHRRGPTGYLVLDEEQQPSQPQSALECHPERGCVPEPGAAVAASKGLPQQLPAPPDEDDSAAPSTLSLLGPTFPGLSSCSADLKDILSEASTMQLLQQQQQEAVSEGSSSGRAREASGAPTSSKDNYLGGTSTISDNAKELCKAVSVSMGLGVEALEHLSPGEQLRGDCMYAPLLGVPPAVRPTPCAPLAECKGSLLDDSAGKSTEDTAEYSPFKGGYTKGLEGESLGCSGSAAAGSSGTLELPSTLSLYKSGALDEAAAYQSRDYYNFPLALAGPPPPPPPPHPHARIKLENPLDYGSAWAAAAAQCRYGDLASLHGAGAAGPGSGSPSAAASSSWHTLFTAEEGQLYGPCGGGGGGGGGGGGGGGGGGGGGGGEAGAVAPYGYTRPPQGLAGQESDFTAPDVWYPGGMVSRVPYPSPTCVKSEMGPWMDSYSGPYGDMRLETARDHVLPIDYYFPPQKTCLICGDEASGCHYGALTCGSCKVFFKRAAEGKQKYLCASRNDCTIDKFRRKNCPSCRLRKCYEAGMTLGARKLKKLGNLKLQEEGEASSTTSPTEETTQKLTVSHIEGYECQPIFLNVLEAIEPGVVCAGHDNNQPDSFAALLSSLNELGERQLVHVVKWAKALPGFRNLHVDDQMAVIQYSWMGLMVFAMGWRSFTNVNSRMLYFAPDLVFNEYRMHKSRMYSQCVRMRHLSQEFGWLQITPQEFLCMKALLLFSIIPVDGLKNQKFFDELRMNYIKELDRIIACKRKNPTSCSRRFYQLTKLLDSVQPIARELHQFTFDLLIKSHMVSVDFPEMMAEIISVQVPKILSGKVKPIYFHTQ

The AC50 is the concentration giving half of the maximal activity seen. As for `CO/C=C(/C(=O)OC)c1ccccc1COc1cccc(C(F)(F)F)n1`, the AC50 in test [1] is 31.9 µM (active); in test [2], 3.54 µM (active); in [3], 37.3 µM (active); in test [4], 23 µM (active); in [7], 4.44 µM (active); in test [10] it was 26.4 µM (active). Also, the AC50 in test [13] was 11.9 µM (active); in test [15] it was 7.76 µM (active). The molecule was called inactive in test [5], in test [6], in [8], in test [9], in test [11] and in test [12]. The outcome in test [14] and in test [16] was inactive.

On to `CC(C)C(=O)OCC(C)(C)C(OC(=O)C(C)C)C(C)C` (stereo unspecified), for which the molecule was classed as inactive in test [1], in test [3], in test [4], in [5], in [6] and in [7]. The call in test [8], in test [9], in test [10], in test [11], in test [12] and in test [13] was inactive. For the same molecule, the result in test [14], in [15] and in test [16] was inactive. For the same molecule, the concentration at half-maximal activity (AC50) in test [2] was 26.7 µM (active); in test [17] it was 52.8 µM (active).

Consider `Cc1cc(-c2ccc(N)c(C)c2)ccc1N`, for which the outcome in [1], in [2], in [4], in [5], in test [6] and in test [7] was inactive. The result in test [8], in test [9], in test [10], in [11], in test [12] and in test [13] was inactive. Also, the call in [14], in [15] and in [16] was inactive. Further, the AC50 in test [2] is 46.7 µM (active); in test [17] it was 8.74 µM (active) and 6.68 µM (active).

Take `CCOC(=O)C(O)(c1ccc(Cl)cc1)c1ccc(Cl)cc1`: the outcome in [1], in test [3], in [4], in [5], in [6] and in test [7] was inactive. In addition, the molecule was classed as inactive in [8], in test [9], in test [10], in test [11], in test [12] and in test [14]. The call in test [17], in test [15], in [18] and in test [16] was inactive. Besides, the half-maximal activity concentration (AC50) is 3.33 µM (active) in [2] and 11.1 µM (active) in [13].

As for `C[C@]12CCC(=O)C=C1CC[C@@H]1[C@@H]2CC[C@]2(C)C(=O)CC[C@@H]12`, the call in [1], in test [2], in test [3], in [4], in test [5] and in [6] was inactive. Also, the result in test [7], in [8], in [9], in test [10], in test [11] and in [12] was inactive. Besides, the outcome in test [15] was inactive. For the same molecule, the AC50 was 15.2 µM (active) and 27.7 µM (active) and 15.3 µM (active) in [2]; 68.4 µM (active) in test [7]; 65.1 nM (active) and 9.14 nM (active) and 9.25 nM (active) in [17].

Turning to `CC(c1ccc(O)cc1)(c1ccc(O)cc1)c1ccc(O)cc1`, the AC50 in [1] is 11.1 µM (active); in [2], 0.575 µM (active); in test [4], 11.1 µM (active); in test [6], 19.6 µM (active); in test [7] it was 2.64 µM (active); in [9], 17.3 µM (active). The AC50 in test [10] is 11.9 µM (active); in [13], 6.08 µM (active); in [17] it was 0.129 µM (active); in test [15] it was 11.1 µM (active). Also, the molecule was called inactive in test [3], in test [5], in test [8], in test [11], in [12] and in [19]. Besides, in [16], the molecule was classed as inactive.
